CHT inh – human CHT choline transport inhibition; 0.86% of 310,000 active; CHT-expressing cells, membrane potential dye, choline response; stronger effect = lower value; Q9GZV3; B-score at 10 µM;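 active = B-score over 3 SD under the library average, and starting fluorescence ratio not unusually high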;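 also: choline stimulus applied at its EC90 after an EC20 pre-addition; B-score computed on integrated fluorescence ratio after choline addition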
Target sequence (Q9GZV3 whole entry, looked up): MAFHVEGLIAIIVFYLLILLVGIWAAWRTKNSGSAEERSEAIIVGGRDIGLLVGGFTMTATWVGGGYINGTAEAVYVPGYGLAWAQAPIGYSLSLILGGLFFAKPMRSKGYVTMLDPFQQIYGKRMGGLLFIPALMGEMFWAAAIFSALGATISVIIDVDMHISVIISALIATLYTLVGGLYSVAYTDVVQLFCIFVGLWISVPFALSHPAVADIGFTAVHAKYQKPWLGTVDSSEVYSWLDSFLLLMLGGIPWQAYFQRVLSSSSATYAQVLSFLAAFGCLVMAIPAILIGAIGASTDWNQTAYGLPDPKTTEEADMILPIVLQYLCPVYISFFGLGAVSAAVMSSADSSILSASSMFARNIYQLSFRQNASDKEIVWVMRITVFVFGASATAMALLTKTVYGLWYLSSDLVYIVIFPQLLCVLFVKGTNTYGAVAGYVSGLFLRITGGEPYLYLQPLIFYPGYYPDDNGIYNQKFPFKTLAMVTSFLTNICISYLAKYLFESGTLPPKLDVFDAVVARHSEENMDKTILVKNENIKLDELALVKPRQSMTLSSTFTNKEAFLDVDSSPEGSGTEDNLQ
TMEM16A act – mouse TMEM16A channel activation, primary screen; HEK293 TMEM16A/YFP-H148Q/I152L, iodide quench fluorescence; stronger effect = lower value; B-score at 10 µM; 0.3% of 340,000 active; AID 623877;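 active = fluorescence-ratio B-score plate-corrected deviation score at least 3 library SD below zero, with starting fluorescence score within 5 deviations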;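 also: channel opened by trigger with iodide after compound preincubation; score built on the fluorescence ratio of max minus min over baseline; more negative score means more quench and so TMEM16A activation or potentiation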
ANO1 block – mouse TMEM16A channel inhibition, primary screen; HEK293 TMEM16A/YFP iodide influx fluorescence, ionomycin; Q8BHY3; 1.2% of 310,000 active; normalized B-score (activity score, 25-100; higher = stronger inhibition) at 10 µM;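 active = ratio plate-corrected score three or more library SD toward inhibition, starting fluorescence score within five deviations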;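 also: score derived from kinetic fluorescence span divided by baseline fluorescence per well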
CHT PAM – allosteric activators of human choline transporter CHT | CHT-expressing cells, membrane potential dye, choline EC20; stronger effect = higher value; LV-AA mutant CHT in HEK293 cells | Q9GZV3 | B-score at 10 µM | 0.49% of 310,000 active;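 active = initial fluorescence not abnormally high and integrated response B-score, plate-corrected, over 3 SD above library mean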
Numbers without * were called inactive. Only some compounds are listed: those with a hit (about 2.4% of all), similar ones and a draw of the others.

For COc1ccc(-c2csc(NC(C)c3nc4cc(Cl)c(Cl)cc4n3CCCO)n2)cc1 (stereo not given) the results were CHT inh inactive, TMEM16A act inactive, ANO1 block inactive and CHT PAM inactive.
For CCCCc1ccc(NC(=S)NCc2cccc(OC)c2)cc1 the results were CHT inh inactive, TMEM16A act inactive, ANO1 block 100* and CHT PAM inactive.
CCOc1ccccc1NC(=O)C(OC(=O)c1ccc(O)cc1)c1ccccc1 (stereo not given) was read as CHT inh inactive, TMEM16A act inactive, ANO1 block 25* and CHT PAM inactive.
CC(C)(CNC(=O)CCC1CCCC1)CNC(=O)CCC1CCCC1 was read as CHT inh inactive, TMEM16A act inactive, ANO1 block inactive and CHT PAM inactive.
Screening CCn1c(C)nc2cc(C(=O)NNC(=O)[C@@H](NC(=O)c3cc(OC)cc(OC)c3)C(C)C)ccc21 returned TMEM16A act inactive.
CS(=O)(=O)c1nc(-c2ccc(Br)cc2)cc(-c2ccccc2)c1C#N was read as CHT inh inactive, TMEM16A act inactive, ANO1 block inactive and CHT PAM inactive.
Screening CCc1ccc2oc(-c3ccc(OC)cc3)cc(=Nc3cccc(C(=O)O)c3)c2c1 returned CHT inh inactive, TMEM16A act inactive, ANO1 block inactive and CHT PAM inactive.
Screening C/C(=N\NC(=O)c1ccc(CN2CCc3ccccc3C2)cc1)c1ccccc1O returned CHT inh inactive, TMEM16A act inactive, ANO1 block 100* and CHT PAM inactive.
`Cc1cc(=O)[nH]c(N/N=C/c2c(C)nn(-c3ccccc3)c2Cl)n1` gave CHT inh inactive, TMEM16A act inactive, ANO1 block inactive and CHT PAM inactive.
`Cc1cc(NC(=O)CSc2nnc(-c3cccc(F)c3)n2N)no1` gave TMEM16A act inactive.
For CCN1CCCC1Cn1cnc2c([nH]c3cccc(Cl)c32)c1=O (stereo not given) the results were CHT inh inactive, TMEM16A act -10*, ANO1 block inactive and CHT PAM inactive.
For COc1ccc2[nH]c(C)c(CCNC(=S)Nc3ccc(C)cc3)c2c1 the results were CHT inh inactive, TMEM16A act inactive, ANO1 block inactive and CHT PAM inactive.
COC(=O)C1CCCCN1C(=O)c1cc(COc2cccc3cnccc23)on1 (stereo not given) was read as CHT inh inactive, TMEM16A act inactive, ANO1 block 25* and CHT PAM inactive.
For CN(C)c1ccc(-c2noc(C3CCN(C(=O)Nc4ccc(Cl)cc4)CC3)n2)cc1 the results were CHT inh inactive, TMEM16A act -4.6*, ANO1 block inactive and CHT PAM inactive.
`CCc1ccc2nc(/N=C(\N)NC(=O)c3ccccc3)nc(C)c2c1` gave CHT inh inactive, TMEM16A act inactive, ANO1 block inactive and CHT PAM inactive.
CCCCN(C(=O)c1ccc(S(=O)(=O)N(C)C)cc1)c1nc2ccccc2s1 was read as CHT inh inactive, TMEM16A act -9*, ANO1 block inactive and CHT PAM inactive.
CCOc1cccc(C2C(C(=O)c3ccco3)=C(O)C(=O)N2c2nnc(C)s2)c1 (stereo not given) was read as TMEM16A act inactive.
CCn1c2ccc(C)cc2c2nnc(SCCN3CCOCC3)nc21 was read as CHT inh inactive, TMEM16A act inactive, ANO1 block inactive and CHT PAM inactive.
Screening COc1ccc(N2CC(C(=O)N3CCN(Cc4ccc5c(c4)OCO5)CC3)CC2=O)cc1 (stereo not given) returned CHT inh inactive, TMEM16A act inactive, ANO1 block inactive and CHT PAM inactive.
`COc1ccc(-c2csc(N(CCCN(C)C)C(=O)c3ccc(C)cc3)n2)cc1` gave CHT inh inactive, TMEM16A act inactive, ANO1 block inactive and CHT PAM inactive.
For CCC(C)Sc1ccc(-c2nc3ccccn3c2NCc2ccccc2)cc1OC (stereo not given) the results were TMEM16A act inactive.
CC1CCCC(C)N1C(=C(Cl)Cl)C(=C1SCCS1)[N+](=O)[O-] (stereo not given) was read as CHT inh inactive, TMEM16A act -15*, ANO1 block inactive and CHT PAM inactive.
`NNC(=O)c1ncoc1-c1ccc(Cl)cc1` gave CHT inh inactive, TMEM16A act inactive, ANO1 block inactive and CHT PAM inactive.
For Cc1nc(SCC(=O)N(C)Cc2ccco2)c2c(C)c(C)sc2n1 the results were CHT inh inactive, TMEM16A act inactive, ANO1 block inactive and CHT PAM inactive.
Screening Cc1ccc(S(=O)(=O)C(C#N)c2nc3ccccc3nc2N2CCCC2)cc1 (stereo not given) returned CHT inh inactive, TMEM16A act inactive, ANO1 block inactive and CHT PAM inactive.
For O=C(/C=C/c1cccc(C(F)(F)F)c1)Nc1cccc(C(F)(F)F)c1 the results were CHT inh inactive, TMEM16A act -7.2*, ANO1 block 100* and CHT PAM inactive.
Screening COc1cccc(CN(C)C(=O)c2cc(COc3ccc(-n4cncn4)cc3)on2)c1 returned CHT inh inactive, TMEM16A act inactive, ANO1 block 25* and CHT PAM inactive.
Screening CCOc1ccccc1N(CC(=O)NC1CCCCC1)S(=O)(=O)c1ccc(C)cc1 returned CHT inh inactive, TMEM16A act inactive, ANO1 block inactive and CHT PAM inactive.
For O=C(Cc1ccc(Br)cc1)c1ccc(O)cc1O the results were CHT inh -6.7*, TMEM16A act inactive, ANO1 block inactive and CHT PAM inactive.
COC(=O)c1ccc(N2C(=O)c3ccc(OC)c(OC)c3C2=O)cc1 was read as CHT inh inactive, TMEM16A act inactive, ANO1 block inactive and CHT PAM inactive.
`CCOC(=O)c1ccc(NC(=O)c2cccc(S(=O)(=O)N3CCN(C(C)=O)CC3)c2)cc1` gave CHT inh inactive, TMEM16A act inactive, ANO1 block inactive and CHT PAM inactive.
O=C(NC(=S)Nc1ccccc1N1CCCCC1)c1ccco1 was read as CHT inh inactive, TMEM16A act inactive, ANO1 block inactive and CHT PAM inactive.
`Cn1c(Sc2ccc(Br)cc2)c(C=O)c2ccccc21` gave CHT inh inactive, TMEM16A act inactive, ANO1 block 100* and CHT PAM inactive.
`C#CCOCCOCCOCCNc1nc(N2CCN(C(=O)CCCCCCCCCCNC(=O)[C@H]([C@@H](C)CC)n3cc(CCCCCN)nn3)CC2)nc(N2CCN(C(=O)CCCCCCCCCCNC(=O)[C@H](CO)n3cc(CCCCCN)nn3)CC2)n1` gave CHT inh inactive, TMEM16A act -17*, ANO1 block 25* and CHT PAM inactive.
Screening O=[N+]([O-])c1ccc(NC(=S)NCCc2ccc(Cl)cc2)cc1 returned CHT inh inactive, TMEM16A act inactive, ANO1 block 100* and CHT PAM inactive.
For CCCCC(CC)C(=O)Nc1ncc([N+](=O)[O-])s1 (stereo not given) the results were CHT inh inactive, TMEM16A act inactive, ANO1 block 100* and CHT PAM inactive.
